This is one part of a sample in which hits are shown more often than they occur.
Tb PYK inh: qHTS of Trypanosoma Brucei Inhibitors. AID 624173, 2012. Potency, µM (doses to about 76.8 µM), without a hit: top-dose activity, negative = inhibition, most hits filed as inhibitors. pyruvate kinase (Trypanosoma brucei), Q57TT1. hit rate 0.12% among 410,000. TbPYK enzyme, Kinase-Glo Plus ATP luminescence, 45 min; note: potency is the fitted concentration of half-maximal effect; % is set by controls: 0 for no effect and ±100 for the full control effect; nearly all actives have a fitted effect of over 50% in size
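Glycolytic pyruvate kinase of T. brucei was incubated with substrate, test compound and 130 uM ADP for 45 minutes at room temperature. Luminescent Kinase-Glo Plus signal was measured after 10 minutes.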
RE007 growth inh: qHTS Assay for Inhibitors of the HIV-1 protein Vpr | hit rate 0.21% among 360,000 | S. pombe RE007 Vpr strain, BacTiter-Glo ATP luminescence, 24 h | AID 651644, 2012 | Potency, µM (series often up to 92.2 µM), for inactives: top-dose activity change, negative = less growth, usual class: inhibitors; active = well fitted falling curve with a large enough effect; inconclusive = small, poorly fitted or top-dose-only effect; inactive = no such curve, though single readings can be large or run the other way; note: potency is the fitted concentration of half-maximal effect; % is set by controls: 0 for no effect and ±100 for the full control effect; nearly all actives have a fitted effect of over 50% in size
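Fission yeast RE007 carrying one integrated HIV-1 vpr copy, seeded at OD 0.01 in PMG+AL medium with 23 nL pinned compound. Grown 24 h at 30 degrees; viability read by BacTiter-Glo luminescence after 5 min.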
Cycloheximide cs: Cycloheximide Counterscreen for Small Molecule Inhibitors of Shiga Toxin; AID 2314, 2010; cell reporter, cycloheximide protein synthesis inhibition counterscreen; max response, %; hit rate 12% among 300,000; in the data active = max response mostly above about 13%, no sharp cut-off; inactive = mostly below about 14%; note: read at 38.3 µM for the half of the compounds with a filed dose; 0% is about no effect
FBPA Giardia inh: qHTS Assay for Inhibitors of Fructose-1,6-bisphosphate Aldolase from Giardia Lamblia; A8B2U2; purified Giardia FBPA; Potency, µM (top dose mostly 59.6 µM), for inactives: at the highest dose activity, negative = inhibition, actives largely listed as inhibitors; hit rate 0.71% among 290,000; AID 2451, 2010; note: potency is the fitted concentration of half-maximal effect; % is set by controls: 0 for no effect and ±100 for the full control effect; nearly all actives have a fitted effect of over 55% in size
Target sequence (A8B2U2 whole entry, looked up): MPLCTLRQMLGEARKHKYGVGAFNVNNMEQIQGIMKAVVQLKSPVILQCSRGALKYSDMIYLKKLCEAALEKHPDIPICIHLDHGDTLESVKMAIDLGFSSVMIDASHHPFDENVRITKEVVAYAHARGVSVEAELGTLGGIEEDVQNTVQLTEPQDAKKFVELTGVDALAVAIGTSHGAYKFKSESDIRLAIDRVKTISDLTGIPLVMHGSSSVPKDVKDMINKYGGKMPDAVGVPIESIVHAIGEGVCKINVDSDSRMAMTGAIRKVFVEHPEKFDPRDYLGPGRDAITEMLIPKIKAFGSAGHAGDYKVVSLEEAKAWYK
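40 nM FBPA preincubated 10 min at RT with compound (up to 57.5 uM final), then substrate plus GAPDH/TPI/NAD/arsenate coupling and diaphorase/resazurin added. Fluorescence read after 20 min at RT, 525/598 nm.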
LmPK inh: qHTS Assay for Inhibitors of Leishmania Mexicana Pyruvate Kinase (LmPK) | purified LmPK, Kinase-Glo ATP luminescence, 1 h | Potency, µM (doses to about 57.5 µM), inactives show at the top dose activity change, negative = inhibition, actives largely listed as inhibitors | hit rate 0.37% among 290,000 | AID 1721, 2009; note: potency is the fitted concentration of half-maximal effect; % is set by controls: 0 for no effect and ±100 for the full control effect
Target sequence (Q27686 whole entry, looked up): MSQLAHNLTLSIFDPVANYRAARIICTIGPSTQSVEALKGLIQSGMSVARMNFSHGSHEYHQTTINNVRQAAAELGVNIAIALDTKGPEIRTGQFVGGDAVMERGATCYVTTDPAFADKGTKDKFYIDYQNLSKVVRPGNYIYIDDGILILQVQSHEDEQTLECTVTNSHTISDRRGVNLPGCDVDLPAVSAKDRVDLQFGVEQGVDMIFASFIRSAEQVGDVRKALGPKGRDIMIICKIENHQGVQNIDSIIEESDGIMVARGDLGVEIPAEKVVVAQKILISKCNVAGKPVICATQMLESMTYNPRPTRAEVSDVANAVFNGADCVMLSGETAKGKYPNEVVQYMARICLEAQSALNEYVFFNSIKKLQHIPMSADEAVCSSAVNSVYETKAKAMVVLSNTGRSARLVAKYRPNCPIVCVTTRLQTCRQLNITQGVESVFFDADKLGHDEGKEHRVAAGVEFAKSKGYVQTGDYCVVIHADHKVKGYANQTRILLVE
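Pyruvate kinase activity monitored as ATP production (luciferase luminescence). Conditions: 0.1 nM enzyme, 0.5 mM PEP, 0.1 mM ADP, 1 h, RT; normalized against uninhibited and no-enzyme wells.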
Shiga toxin inh: A qHTS for Small Molecule Inhibitors of Shiga Toxin; Vero cells, Shiga toxin protein synthesis inhibition reporter; inhibition, % at 38.7 µM; hit rate 9.2% among 290,000; AID 2315, 2010; in the data active = inhibition mostly above about 28%, no sharp cut-off; inactive = mostly below about 43%; note: 0% is about no effect
Active calls of the source: *; u = inconclusive; x = no result shown; + = active, no number; ! = a repeat was not active; [ ] = remark or other dose. Unless noted, calls come from the whole dose curve; as a rule, active = well fitted curve in the direction sought with a large enough effect; inconclusive = small, poorly fitted or top-dose-only effect, or another doubt; inactive = no such curve, though single readings can be large; an effect the other way counts as inactive or inconclusive.

SMILES | Tb PYK inh | RE007 growth inh | Cycloheximide cs | FBPA Giardia inh | LmPK inh | Shiga toxin inh
Clc1ccccc1-c1nc(N/N=C/c2cccnc2)c2ccccc2n1 | -3.3% | -6.1% | -5.4 | 3.8% | 1.5% | -17.3
CCOC(=O)N/N=C/c1ccc(Oc2ccccc2)cc1 | -0.4% | -7.8% | 40.5* | 1.6% | 0.9% | 104.1*
O=C(CCCCCn1c(=O)c2sccc2n(Cc2ccccc2Cl)c1=O)NCc1ccc2c(c1)OCO2 | -6.4% | x | x | x | x | x
Cn1cc(C(=O)N/N=C/c2ccc(Br)c([N+](=O)[O-])c2)c2ccccc21 | -0.7% | -21.5% | 1.2 | 0.6% | 5.3% | 7.5
Cc1cc2c(c3oc(=O)c4ccccc4c13)CN(Cc1ccc(F)cc1)CO2 | 0.5% | x | x | x | x | x
Cc1ccc(CNC(=O)c2cc(COc3c(F)cccc3F)on2)s1 | -7.1% | -20.2% | -0.2 | 4.7% | -3.8% | 20.6
COCCNC(=O)c1ccc(N2CCCCC2)c(NS(=O)(=O)c2ccc(C)cc2)c1 | -12.0% | 2.7% | 15.8* | u | 6.4% | -0.6
CC1CCCC(C)N1/N=C/C=C/c1ccccc1[N+](=O)[O-] (stereo unspecified) | -2.6% | -20.3% | 38.4* | 0.9% | -0.1% | 69.2*
Cc1[nH][nH]c(=O)c1C(c1c(C)[nH][nH]c1=O)c1cn(Cc2cccc3ccccc23)c2ccccc12 | 2.5% | -7.2% | -2.6 | u | 0.6% | -8.1
CC(=O)N1CCCc2cc(S(=O)(=O)N3CCC(C(=O)NCc4ccc(N(C)C)cc4)CC3)ccc21 | -4.1% | x | x | x | x | x
C/C(=N/NC(=O)c1cnccn1)c1cccs1 | -18.3% | 3.9% | 39.7* | -2.5% | -23.9% | 93.1*
COc1cccc(NC(=O)CCC(=O)Nc2ccc3nc(N4CCOCC4)cc(C)c3c2)c1 | -3.9% | -3.2% | 37.0* | 4.7% | 1.5% | 81.4*
c1ccc(C(Cc2nc(-c3ccccn3)no2)c2ccccc2)cc1 | 5.8% | 23.0% | 55.8* | 8.0% | 1.5% | 94.3*
C/C(N)=C(/C#N)C(=O)CSc1nc2ccc(C)cc2[nH]1 | -10.2% | 1.1% | 56.2* | -28.5% | -11.3% | 86.0*
CCC(Sc1nc(C)cc(=O)[nH]1)C(=O)Nc1nc2c(s1)CCCC2 (stereo unspecified) | -1.6% | -12.0% | 14.9* | 10.6% | 7.4% | 42.0*
COc1ccc(C2=NN(C(=O)c3cccs3)C(c3ccc(OC)cc3)C2)cc1 (stereo unspecified) | -0.5% | 4.5% | 13.3* | 1.0% | 7.3% | 21.6
Cc1ccc(-c2nnc(Nc3ccc(Br)cc3)c3ccccc23)cc1S(=O)(=O)N1CCCCC1 | -7.9% | x | x | x | x | x
O=C(/C=C/c1ccc(/C=C/C(=O)Nc2ccc(C3=NCCN3)cc2)cc1)Nc1ccc(C2=NCCN2)cc1 | x | x | -4.6 | -5.1% | x | -8.1
CC(C)(C)Sc1ccc2nc3c(n2c1)CCCC3 | 2.2% | 4.3% | 14.9* | u | 1.4% | 35.0
COc1cc2oc(=O)c3c4c(cc5ccc(c1CCN(C)C)c2c53)OCO4 | x | x | x | -18.9% | x | x
O=C(NNC(=O)C1CC=CCC1)c1ccccc1Br (stereo unspecified) | 0.2% | -0.9% | + | -15.0% | 2.6% | 16.9
CCOCC(=O)Nc1ccc(OCc2ccccc2)cc1 | -8.5% | 4.5% | 34.7* | 0.7% | -14.5% | 45.8*
Cc1oc(-c2ccccc2Cl)nc1CS(=O)CC(=O)N1CCN(c2cccc(C(F)(F)F)c2)CC1 (stereo unspecified) | -12.8% | x | x | x | x | x
CC(SCc1ccccc1)C(=O)N/N=C/c1ccc2c(c1)OCO2 (stereo unspecified) | 0.4% | -1.3% | 8.5 | 8.0% | 4.5% | 23.5
COc1ccc(Nc2nc3ccccc3c3nnc(C)n23)cc1Cl | 1.1% | x | x | x | x | x
SMILES | Tb PYK inh | RE007 growth inh | Cycloheximide cs | FBPA Giardia inh | LmPK inh | Shiga toxin inh
Cc1nc2ccc(NC(=O)COc3ccccc3C)cc2s1 | 4.9% | 2.5% | 34.0* | -16.2% | 5.8% | 64.4*
O=C(Nc1ccc(Cc2ccncc2)cc1)c1cccs1 | 2.1% | -3.6% | 33.4* | -12.5% | -1.9% | 69.1*
Cc1nc(SCC(=O)Nc2ccc(C)c(Cl)c2)cc(-c2ccccc2)n1 | 0.0% | x | x | x | x | x
O=C(CN1C(=O)COc2ccccc21)N1CCCC1 | -17.9% | 11.7% | -0.6 | 16.0% | -3.6% | -2.9
COc1cccc(NC(=O)N2CCC3(CC2)OCCO3)c1 | 5.6% | 11.2% | 31.1* | 5.6% | -6.3% | 60.8*
O=C(NOC(=O)c1cc(Br)ccc1Cl)c1cccs1 | 1.2% | 18.6% | -1.8 | x | 1.8% | -5.4
COc1ccc(NC(=O)CN2CCN(C3c4ccccc4-c4ccccc43)CC2)cc1 | 2.7% | 1.2% | 57.3* | -5.5% | 2.9% | 41.5*
COc1ccc(-c2noc(CNS(=O)(=O)c3ccc(Br)cc3)n2)cc1OC | 1.7% | x | x | x | x | x
Cn1c(C(C#N)C(=O)c2ccco2)nc2ccccc21 (stereo unspecified) | -2.9% | u | 34.0* | -24.0% | -4.1% | 70.8*
Cc1cccc(NC(=O)C2CCC(CNS(=O)(=O)c3ccc4c(c3)CCCC(=O)N4)CC2)c1C (stereo unspecified) | 0.1% | x | x | x | x | x
O=C(CSc1nc(-c2ccccc2)cs1)N1CCN(C(=O)c2ccco2)CC1 | -0.6% | 11.0% | 18.2* | 5.5% | 5.7% | 12.6
Cc1ccccc1CSc1nnc(C)n1N | 6.9% | -5.6% | -3.0 | -3.0% | -10.0% | -0.6
COC(=O)c1sccc1-c1ccc(C(=O)Nc2cccc(Cl)c2)o1 | 1.7% | 5.6% | 14.8 | -1.4% | 5.2% | 51.2*
Cc1cc(-c2ccc(C(=O)O)s2)cnc1N | -11.3% | -8.0% | 43.2* | 6.2% | -6.9% | 76.2*
O=C(/C=C/c1ccc(F)cc1)NCCC1=CCCCC1 | 6.0% | 17.2% | 33.3* | -0.8% | 5.5% | 117.4*
Cc1cccc(NC(=O)Cn2c(=O)n(Cc3ccc4c(c3)OCO4)c(=O)c3oc4ccccc4c32)c1C | -1.0% | x | x | x | x | x
CCN(CC)c1ccc(/C=N/NC(=O)Cc2cccs2)cc1 | 3.0% | -5.4% | 33.3* | -10.1% | 2.0% | 31.0
CCOC(=O)C(C(=O)NCc1ccc(F)cc1)c1ncc(C(F)(F)F)cc1Cl (stereo unspecified) | 2.0% | 10.7% | 16.8* | 10.0% | 0.5% | 11.7
Cc1ccc(CNC(=O)CCc2c(C)nn(-c3ccc(N4CCOCC4)nn3)c2C)cc1 | 0.7% | -4.8% | -1.4 | x | -0.1% | -5.1
CN(C)/C=C1\C(=O)N(c2ccc([N+](=O)[O-])cc2)N=C1c1ccccc1 | -2.0% | -2.3% | 31.6* | -13.2% | 0.2% | 93.1*
COc1ccc(/C(N)=N/OC(=O)c2ccc3c(c2)OCO3)cc1OC | -10.4% | -3.6% | 11.9 | 1.1% | -13.5% | -5.4
CCOC(=O)c1sc2ccccc2c1S(=O)(=O)Nc1ccc(N(C)C)cc1 | -18.5% | x | x | x | x | x
Cc1ccn2cc(CC(=O)O)nc2c1 | -4.5% | -14.1% | -2.5 | -28.8% | 9.8% | -1.0
